D1 ag: activates the human D1 dopamine receptor; P21728; HEK293 T-REx D1 cells, calcium flux, agonist mode; activation, % at 2 µM; actives 1% (n = 360,000)
Target sequence (P21728 whole entry, looked up): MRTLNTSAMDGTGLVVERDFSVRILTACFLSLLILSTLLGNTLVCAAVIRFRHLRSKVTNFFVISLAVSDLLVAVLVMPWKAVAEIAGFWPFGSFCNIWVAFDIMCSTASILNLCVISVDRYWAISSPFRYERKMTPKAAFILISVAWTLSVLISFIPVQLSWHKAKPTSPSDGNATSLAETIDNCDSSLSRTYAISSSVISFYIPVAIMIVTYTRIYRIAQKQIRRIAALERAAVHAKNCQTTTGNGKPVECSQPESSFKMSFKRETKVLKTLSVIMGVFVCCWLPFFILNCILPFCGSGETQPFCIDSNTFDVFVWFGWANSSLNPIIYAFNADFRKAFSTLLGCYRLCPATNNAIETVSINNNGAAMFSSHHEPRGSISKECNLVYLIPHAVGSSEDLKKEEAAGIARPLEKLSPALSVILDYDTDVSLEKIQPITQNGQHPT
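Tetracycline-induced HEK293 TREx D1 cells, force-coupled to calcium signalling, were dye-loaded with a no-wash calcium kit. Compound was pin-added after a 10 s baseline. Fluorescence was read kinetically at 1 cycle/s for 180 s, with calcium rises flagged as agonism.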
D1 antag: blocks dopamine activation of the human D1 receptor. P21728. HEK293 TREx D1 cells, calcium flux, dopamine EC80; stronger effect = lower value. activity change, negative = inhibition, % at 10 µM. actives 3.2% (n = 360,000); in the data active means activity change below about -30%
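After overnight tetracycline induction at 30 C, force-coupled D1 HEK293 cells took up a no-wash calcium dye at room temperature. Compounds were added and monitored 180 s, and the response to EC80 dopamine was then recorded.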
TRHR agonist: TRH receptor (human) agonism. P34981. TRHR cells, calcium flux fluo-8, FDSS agonist mode. activation, % at 2 µM. actives 0.18% (n = 360,000). AID 493084
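In this calcium-flux screen, cells bearing human TRHR are dye-loaded with fluo-8, baselined for 10 cycles, then exposed to library compounds; positive kinetic calcium responses during the agonist phase mark hits, with TRH as control.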
TRHR enhancer: TRH receptor (human) allosteric enhancement; TRHR cells, fluo-8 calcium fluorescence, EC20 TRH enhancement; P34981; enhancement, % at 2 µM; actives 0.66% (n = 360,000); AID 493056; in the data active means enhancement above about 30%
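Enhancer read-out: after compound pinning and an initial kinetic agonist-mode read, an EC20 of TRH (10 nM final) was injected and fluo-8 calcium signal (Ex 480/Em 530) followed at 1 s/cycle for 100 cycles in TRHR-expressing cells.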
D1 potentiator: human D1 dopamine receptor positive modulation; P21728; HEK293 TREx D1 cells, calcium flux, dopamine EC20 potentiation; potentiation, % at 10 µM; actives 0.036% (n = 360,000); in the data active means potentiation above about 30%
Numbers stand for hits. Rows were chosen to be rich in hits. Some 4.7% of all compounds tested hit in one or more screens of this group. Unless noted, no stated cut-off is given here; in the data, active means activation above about 30%; inactive means the rest.

Results for COc1ccc(C(=O)NC2CC3CCCC(C2)N3CC(C)C)cc1 (stereo not given) ?
D1 ag: inactive; D1 antag: inactive; TRHR agonist: inactive; TRHR enhancer: inactive; D1 potentiator: inactive

What do the screens show for `COc1cccc2sc(Nc3nnc(-c4ccccc4Cl)o3)nc12`?
D1 ag: 43; D1 antag: inactive; TRHR agonist: inactive; TRHR enhancer: inactive; D1 potentiator: inactive

Results for N#C/C(=C\c1ccc[nH]1)Sc1nc2ccccc2s1 ?
D1 ag: inactive; D1 antag: inactive; TRHR agonist: inactive; TRHR enhancer: inactive; D1 potentiator: inactive

Results for Cc1c(C(C)(C)C)s/c(=N/S(=O)(=O)c2ccccc2)n1C ?
D1 ag: inactive; D1 antag: -35; TRHR agonist: inactive; TRHR enhancer: inactive; D1 potentiator: inactive

How did NC(=O)CSc1ncc2c(n1)-c1ccccc1N(Cc1cccc(F)c1)S2(=O)=O do in these assays?
D1 ag: inactive; D1 antag: inactive; TRHR agonist: inactive; TRHR enhancer: inactive; D1 potentiator: inactive

How did O=C(COc1ccccc1Cl)N1CCc2ccccc2C1 do in these assays?
D1 ag: inactive; D1 antag: inactive; TRHR agonist: inactive; TRHR enhancer: inactive; D1 potentiator: inactive

How did Cc1cc(OCc2cc(C(=O)N(C)Cc3ccccn3)no2)cc(C)c1Cl do in these assays?
D1 ag: inactive; D1 antag: inactive; TRHR agonist: inactive; TRHR enhancer: inactive; D1 potentiator: inactive

Results for O=C(CSc1nnc(-c2ccc(Cl)cc2)o1)N1CCc2ccccc21 ?
D1 ag: inactive; D1 antag: inactive; TRHR agonist: inactive; TRHR enhancer: inactive; D1 potentiator: inactive

How did COc1cc(OC)c(Nc2cc(C)nc3ncnn23)cc1Cl do in these assays?
D1 ag: inactive; D1 antag: inactive; TRHR agonist: inactive; TRHR enhancer: inactive; D1 potentiator: inactive

What do the screens show for `O=c1[nH]c(CSc2nc3ccccc3[nH]2)nc2c1cnn2-c1ccccc1`?
D1 ag: inactive; D1 antag: -37; TRHR agonist: inactive; TRHR enhancer: inactive; D1 potentiator: inactive

How did COc1ccc(CC(=O)NCCc2sc(-c3ccc(Cl)cc3)nc2C)cc1OC do in these assays?
D1 ag: inactive; D1 antag: inactive; TRHR agonist: inactive; TRHR enhancer: inactive; D1 potentiator: inactive

How did COc1ccc(C(=O)N(C)CC2CCN(CCc3cccc(C(F)(F)F)c3)CC2)cc1C do in these assays?
D1 ag: inactive; D1 antag: -48.6; TRHR agonist: inactive; TRHR enhancer: inactive; D1 potentiator: inactive

How did Cc1cccc(-c2nc(CN3CCCC(C(=O)NCCc4ccc(Cl)cc4)C3)c(C)o2)c1 (stereo not given) do in these assays?
D1 ag: inactive; D1 antag: inactive; TRHR agonist: inactive; TRHR enhancer: 34; D1 potentiator: inactive

Results for Cc1cc(-c2ccc(C)c(S(=O)(=O)Nc3cccc(C)n3)c2)on1 ?
D1 ag: inactive; D1 antag: -44; TRHR agonist: inactive; TRHR enhancer: inactive; D1 potentiator: inactive

Results for C=CCN1C(=O)c2cccc3c(N4CCCCC4)ccc(c23)C1=O ?
D1 ag: 89; D1 antag: inactive; TRHR agonist: 34; TRHR enhancer: inactive; D1 potentiator: inactive

Results for COc1ccc(C(CC(=O)N2CCOCC2)c2c(OC)cc(OC)c3c(-c4ccccc4)cc(=O)oc23)cc1 (stereo not given) ?
D1 ag: inactive; D1 antag: -41; TRHR agonist: inactive; TRHR enhancer: inactive; D1 potentiator: inactive

How did O=C1OC2(c3ccccc31)c1cc(I)c(O)c(I)c1Oc1c2cc(I)c(O)c1I do in these assays?
D1 ag: 411; D1 antag: -42; TRHR agonist: 242; TRHR enhancer: inactive; D1 potentiator: inactive

Results for Cc1ccc(NC2=NCC(=O)N2CCc2ccccc2)cc1C ?
D1 ag: inactive; D1 antag: inactive; TRHR agonist: inactive; TRHR enhancer: inactive; D1 potentiator: inactive

What do the screens show for `CCOC(=O)c1ccccc1NC(=O)COC(=O)C1CCN(S(=O)(=O)c2ccccc2C(=O)OC)CC1`?
D1 ag: inactive; D1 antag: inactive; TRHR agonist: inactive; TRHR enhancer: inactive; D1 potentiator: inactive

What do the screens show for `COc1ccccc1OCc1ccc(C(=O)Nc2ccc(C)c(C)c2)o1`?
D1 ag: inactive; D1 antag: inactive; TRHR agonist: inactive; TRHR enhancer: inactive; D1 potentiator: inactive

What do the screens show for `O=C(/C=C/c1cccc(OCc2ccccc2)c1)c1cccnc1`?
D1 ag: inactive; D1 antag: -37.1; TRHR agonist: inactive; TRHR enhancer: inactive; D1 potentiator: inactive

Results for CNC(=O)C1CCC(Cn2c(=O)c3sccc3n(CC(=O)N3CCCC(C)C3)c2=O)CC1 (stereo not given) ?
D1 ag: inactive; D1 antag: inactive; TRHR agonist: inactive; TRHR enhancer: inactive; D1 potentiator: inactive

How did COc1ccccc1/C=C/C(=O)c1ccc(Cl)cc1 do in these assays?
D1 ag: inactive; D1 antag: -36.1; TRHR agonist: inactive; TRHR enhancer: inactive; D1 potentiator: inactive

Results for COC(CN(C)C(=O)c1cn(C)c2ccc(S(=O)(=O)N(C)C3CCCCC3)cc2c1=O)OC ?
D1 ag: inactive; D1 antag: inactive; TRHR agonist: inactive; TRHR enhancer: 31; D1 potentiator: inactive

Results for Cc1cccc(N2CCN(C(=O)C3CCN(Cc4nc(-c5ccc(Cl)cc5)oc4C)CC3)CC2)c1C ?
D1 ag: inactive; D1 antag: inactive; TRHR agonist: inactive; TRHR enhancer: inactive; D1 potentiator: inactive

What do the screens show for `COc1ccccc1-[n+]1c(C)cc(/C=C2\Sc3ccccc3N2C)cc1C`?
D1 ag: 41.8; D1 antag: inactive; TRHR agonist: 60.8; TRHR enhancer: 89.6; D1 potentiator: inactive

What do the screens show for `O=C(O)C1CC(c2ccccc2)=NO1` (stereo not given)?
D1 ag: inactive; D1 antag: inactive; TRHR agonist: inactive; TRHR enhancer: 33; D1 potentiator: inactive

What do the screens show for `O=C(c1ccc2c(c1)OCO2)C1CCCN(C2CCN(CCc3ccccc3)CC2)C1` (stereo not given)?
D1 ag: inactive; D1 antag: -32.2; TRHR agonist: inactive; TRHR enhancer: inactive; D1 potentiator: inactive

How did Cc1ccc(NC(c2ccc(Cl)cc2)c2nnc(-c3cccc(F)c3)o2)cc1C (stereo not given) do in these assays?
D1 ag: inactive; D1 antag: inactive; TRHR agonist: inactive; TRHR enhancer: inactive; D1 potentiator: inactive

Results for CCOc1ccc(-c2c(C)nn3c(C)c(C(=O)NC(C)c4ccccc4)cnc23)cc1OCC (stereo not given) ?
D1 ag: inactive; D1 antag: inactive; TRHR agonist: inactive; TRHR enhancer: inactive; D1 potentiator: inactive

What do the screens show for `CCc1ccccc1Nc1cc(C(=O)NCCc2ccccc2)c2ccccc2n1`?
D1 ag: inactive; D1 antag: inactive; TRHR agonist: inactive; TRHR enhancer: inactive; D1 potentiator: inactive

How did O=C(C1CCN(S(=O)(=O)c2cccc3cccnc23)CC1)N1CCCC1 do in these assays?
D1 ag: inactive; D1 antag: inactive; TRHR agonist: inactive; TRHR enhancer: inactive; D1 potentiator: inactive

Results for CCc1ccc(-c2ccc3nnc(SC)n3n2)cc1 ?
D1 ag: inactive; D1 antag: inactive; TRHR agonist: inactive; TRHR enhancer: inactive; D1 potentiator: inactive

Screening data from PubChem BioAssay.
